# Assay results reported in article PMC7862700, “An all-to-all approach to the identification of sequence-specific readers for epigenetic DNA modifications on cytosine”.
# Tests used:
# Experiment in all cases: DAPPL (digital affinity profiling via proximity ligation, sequencing); 10 mM Tris-HCl pH 7.5, 50 mM NaCl, 1 mM DTT, 4% glycerol, room temperature, 30 min; GST-TFs on glutathione beads, 16-mer random dsDNA library, 0.1% formaldehyde crosslink after washing; high values mean tight binding
# [1] = target: T1, FLI1 (Homo sapiens, UniProt Q01543 1-452); details: protein: recombinant; tags: N-terminal GST; dsDNA, one strand shown
# T1 sequence: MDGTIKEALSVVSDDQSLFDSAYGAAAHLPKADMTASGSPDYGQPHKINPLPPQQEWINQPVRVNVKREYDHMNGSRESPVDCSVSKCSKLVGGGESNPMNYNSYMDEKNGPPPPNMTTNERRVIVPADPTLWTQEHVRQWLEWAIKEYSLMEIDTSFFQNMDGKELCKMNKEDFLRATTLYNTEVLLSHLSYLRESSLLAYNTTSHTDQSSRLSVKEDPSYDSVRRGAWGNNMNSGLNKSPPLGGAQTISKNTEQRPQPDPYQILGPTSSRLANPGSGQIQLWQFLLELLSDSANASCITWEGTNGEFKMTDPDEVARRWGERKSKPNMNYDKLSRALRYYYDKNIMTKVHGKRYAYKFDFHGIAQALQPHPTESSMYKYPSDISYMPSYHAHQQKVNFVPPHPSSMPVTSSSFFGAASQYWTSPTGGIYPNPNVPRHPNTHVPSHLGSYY
# Outline: (§1)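 In yeast, human transcription factors were expressed with a GST fusion, then pulled down on glutathione beads and given DNA barcodes. Pooled with a tag-only sample, they were exposed to 200 nmole of a 16-mer random double-stranded DNA library (Tris/NaCl/DTT/glycerol buffer, room temperature, 30 min), washed, crosslinked with 0.1% formaldehyde, proximity-ligated using BsaI/T4 ligase for 1 h at 37 °C, PCR-amplified and read on an Illumina NextSeq500. Each hexamer's frequency of reads for a factor, divided by the matching frequency for the tag-only sample, gives the binding signal.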
# [2] = target: T2, ELK1 (Homo sapiens, UniProt P19419 1-428); details: protein: recombinant; tags: N-terminal GST; dsDNA, one strand shown
# T2 sequence: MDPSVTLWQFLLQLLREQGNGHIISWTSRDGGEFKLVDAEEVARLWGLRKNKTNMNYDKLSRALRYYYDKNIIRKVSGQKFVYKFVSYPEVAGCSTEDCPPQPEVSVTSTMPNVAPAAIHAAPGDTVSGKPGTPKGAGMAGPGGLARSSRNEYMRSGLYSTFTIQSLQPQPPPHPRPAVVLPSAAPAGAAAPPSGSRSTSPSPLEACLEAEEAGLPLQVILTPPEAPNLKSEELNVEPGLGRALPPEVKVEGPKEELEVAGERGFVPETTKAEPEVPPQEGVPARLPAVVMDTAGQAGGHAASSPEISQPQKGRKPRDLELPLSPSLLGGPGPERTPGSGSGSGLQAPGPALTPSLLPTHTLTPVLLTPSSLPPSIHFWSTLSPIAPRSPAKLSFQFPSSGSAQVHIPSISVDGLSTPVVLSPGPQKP
# Outline: as §1
# [3] = target: T3, GABPA (Homo sapiens, UniProt Q06546 1-454); details: protein: recombinant; tags: N-terminal GST; dsDNA, one strand shown
# T3 sequence: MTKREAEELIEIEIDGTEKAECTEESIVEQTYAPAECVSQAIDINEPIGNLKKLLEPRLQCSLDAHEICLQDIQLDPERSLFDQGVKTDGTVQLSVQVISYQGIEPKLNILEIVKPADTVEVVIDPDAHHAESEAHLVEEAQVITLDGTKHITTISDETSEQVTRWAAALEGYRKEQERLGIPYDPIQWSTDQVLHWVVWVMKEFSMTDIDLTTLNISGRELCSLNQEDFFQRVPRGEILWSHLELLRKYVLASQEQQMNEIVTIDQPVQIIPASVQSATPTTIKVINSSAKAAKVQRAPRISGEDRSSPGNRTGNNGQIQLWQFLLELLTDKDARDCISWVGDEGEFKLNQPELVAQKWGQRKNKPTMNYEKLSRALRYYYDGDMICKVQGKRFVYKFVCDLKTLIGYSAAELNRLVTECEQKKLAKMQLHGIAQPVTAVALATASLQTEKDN
# Outline: as §1
# [4] = target: T4, ERG (Homo sapiens, UniProt P11308 1-479); details: protein: recombinant; tags: N-terminal GST; dsDNA, one strand shown
# T4 sequence: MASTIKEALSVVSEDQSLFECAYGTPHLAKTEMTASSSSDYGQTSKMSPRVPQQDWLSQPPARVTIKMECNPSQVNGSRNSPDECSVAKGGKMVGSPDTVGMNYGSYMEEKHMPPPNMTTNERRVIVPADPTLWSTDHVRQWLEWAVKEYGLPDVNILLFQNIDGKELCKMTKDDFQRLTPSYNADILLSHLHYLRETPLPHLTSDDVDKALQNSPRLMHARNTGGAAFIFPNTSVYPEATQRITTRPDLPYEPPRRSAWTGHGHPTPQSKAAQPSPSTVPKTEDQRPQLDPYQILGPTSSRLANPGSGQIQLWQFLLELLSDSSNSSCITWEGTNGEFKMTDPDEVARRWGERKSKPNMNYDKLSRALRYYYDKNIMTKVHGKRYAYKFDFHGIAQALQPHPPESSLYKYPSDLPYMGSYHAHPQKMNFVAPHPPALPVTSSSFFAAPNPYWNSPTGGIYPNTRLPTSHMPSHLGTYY
# Outline: as §1
# [5] = target: ELF1 (Homo sapiens, UniProt P32519 1-619); details: protein: recombinant; tags: N-terminal GST; dsDNA, one strand shown
# Outline: as §1
# [6] = target: T5, EHF (Homo sapiens, UniProt Q9NZC4 1-300); details: protein: recombinant; tags: N-terminal GST; dsDNA, one strand shown
# T5 sequence: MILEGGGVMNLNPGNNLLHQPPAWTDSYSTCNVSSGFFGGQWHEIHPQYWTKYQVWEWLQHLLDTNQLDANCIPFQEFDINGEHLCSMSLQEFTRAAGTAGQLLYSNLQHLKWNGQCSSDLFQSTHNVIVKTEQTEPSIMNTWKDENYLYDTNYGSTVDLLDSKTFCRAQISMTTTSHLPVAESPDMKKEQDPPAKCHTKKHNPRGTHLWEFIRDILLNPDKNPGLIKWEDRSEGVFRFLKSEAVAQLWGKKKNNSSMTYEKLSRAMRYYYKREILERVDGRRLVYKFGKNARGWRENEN
# Outline: as §1
# [7] = target: SPI1 (Homo sapiens, UniProt P17947 1-270); details: protein: recombinant; tags: N-terminal GST; dsDNA, one strand shown
# Outline: as §1
# [8] = target: SPIB (Homo sapiens, UniProt Q01892 1-262); details: protein: recombinant; tags: N-terminal GST; dsDNA, one strand shown
# Outline: as §1
# [9] = target: T6, ELK3 (Homo sapiens, UniProt P41970 1-407); details: protein: recombinant; tags: N-terminal GST; dsDNA, one strand shown
# T6 sequence: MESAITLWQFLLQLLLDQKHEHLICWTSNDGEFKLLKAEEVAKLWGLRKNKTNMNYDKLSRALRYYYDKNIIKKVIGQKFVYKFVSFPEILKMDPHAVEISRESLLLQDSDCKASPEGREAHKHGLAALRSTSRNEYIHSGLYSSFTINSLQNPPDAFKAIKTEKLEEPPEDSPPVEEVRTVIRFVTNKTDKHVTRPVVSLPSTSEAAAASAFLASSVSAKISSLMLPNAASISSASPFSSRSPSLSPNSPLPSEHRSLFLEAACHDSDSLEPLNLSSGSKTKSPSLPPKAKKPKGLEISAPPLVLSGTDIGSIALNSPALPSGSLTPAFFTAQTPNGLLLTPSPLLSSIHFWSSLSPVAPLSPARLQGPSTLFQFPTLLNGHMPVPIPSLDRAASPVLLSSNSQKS
# Outline: as §1
# [10] = target: T7, FEV (Homo sapiens, UniProt Q99581 1-238); details: protein: recombinant; tags: N-terminal GST; dsDNA, one strand shown
# T7 sequence: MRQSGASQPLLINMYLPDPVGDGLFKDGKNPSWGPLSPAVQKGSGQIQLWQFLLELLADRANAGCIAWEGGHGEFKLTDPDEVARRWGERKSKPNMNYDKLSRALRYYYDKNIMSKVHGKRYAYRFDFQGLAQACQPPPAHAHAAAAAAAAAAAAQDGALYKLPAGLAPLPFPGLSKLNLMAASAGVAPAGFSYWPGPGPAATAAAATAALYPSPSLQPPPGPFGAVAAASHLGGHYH
# Outline: as §1
# [11] = target: ETV5 (Homo sapiens, UniProt P41161 1-510); details: protein: recombinant; tags: N-terminal GST; dsDNA, one strand shown
# Outline: as §1
# [12] = target: HSF1 (Homo sapiens, UniProt Q00613 1-529); details: protein: recombinant; tags: N-terminal GST; chain copies: 3; dsDNA, one strand shown
# Outline: as §1
# [13] = target: T8, SPIC (Homo sapiens, UniProt Q8N5J4 1-248); details: protein: recombinant; tags: N-terminal GST; dsDNA, one strand shown
# T8 sequence: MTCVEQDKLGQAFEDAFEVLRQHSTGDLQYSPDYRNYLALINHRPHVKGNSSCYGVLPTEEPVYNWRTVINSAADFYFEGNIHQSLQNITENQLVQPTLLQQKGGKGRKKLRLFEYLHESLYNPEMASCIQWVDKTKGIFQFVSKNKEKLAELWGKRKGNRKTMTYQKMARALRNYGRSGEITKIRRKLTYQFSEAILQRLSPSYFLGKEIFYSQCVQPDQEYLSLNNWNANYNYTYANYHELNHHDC
# Outline: as §1
# [14] = target: ELF4 (Homo sapiens, UniProt Q99607 1-663); details: protein: recombinant; tags: N-terminal GST; dsDNA, one strand shown
# Outline: as §1
# [15] = target: T9, ELK4 (Homo sapiens, UniProt P28324-2 1-405); details: protein: recombinant; tags: N-terminal GST; dsDNA, one strand shown
# T9 sequence: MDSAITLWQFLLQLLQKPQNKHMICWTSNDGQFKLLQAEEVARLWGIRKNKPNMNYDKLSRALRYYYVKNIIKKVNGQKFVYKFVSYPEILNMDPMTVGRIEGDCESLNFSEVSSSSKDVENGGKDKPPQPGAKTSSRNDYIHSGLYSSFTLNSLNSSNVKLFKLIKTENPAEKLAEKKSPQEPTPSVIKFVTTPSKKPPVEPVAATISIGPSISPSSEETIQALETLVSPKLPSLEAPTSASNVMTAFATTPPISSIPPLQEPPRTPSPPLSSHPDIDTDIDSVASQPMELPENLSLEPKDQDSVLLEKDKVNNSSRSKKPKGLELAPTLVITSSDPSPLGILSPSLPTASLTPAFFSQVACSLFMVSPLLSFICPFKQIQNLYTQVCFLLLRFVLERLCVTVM
# Outline: as §1
# [16] = target: T10, ETV2 (Homo sapiens, UniProt O00321 1-342); details: protein: recombinant; tags: N-terminal GST; dsDNA, one strand shown
# T10 sequence: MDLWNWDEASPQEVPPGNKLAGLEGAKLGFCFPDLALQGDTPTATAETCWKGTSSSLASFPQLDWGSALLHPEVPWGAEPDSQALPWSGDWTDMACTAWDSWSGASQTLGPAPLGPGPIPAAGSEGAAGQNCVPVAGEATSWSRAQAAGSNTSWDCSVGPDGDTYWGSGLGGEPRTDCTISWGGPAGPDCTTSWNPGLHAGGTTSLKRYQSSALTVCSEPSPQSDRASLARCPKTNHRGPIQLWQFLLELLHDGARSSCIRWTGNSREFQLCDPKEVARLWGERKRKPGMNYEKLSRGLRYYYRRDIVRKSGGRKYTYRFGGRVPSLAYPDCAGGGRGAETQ
# Outline: as §1
# [17] = target: T11, ELF3 (Homo sapiens, UniProt P78545 1-371); details: protein: recombinant; tags: N-terminal GST; dsDNA, one strand shown
# T11 sequence: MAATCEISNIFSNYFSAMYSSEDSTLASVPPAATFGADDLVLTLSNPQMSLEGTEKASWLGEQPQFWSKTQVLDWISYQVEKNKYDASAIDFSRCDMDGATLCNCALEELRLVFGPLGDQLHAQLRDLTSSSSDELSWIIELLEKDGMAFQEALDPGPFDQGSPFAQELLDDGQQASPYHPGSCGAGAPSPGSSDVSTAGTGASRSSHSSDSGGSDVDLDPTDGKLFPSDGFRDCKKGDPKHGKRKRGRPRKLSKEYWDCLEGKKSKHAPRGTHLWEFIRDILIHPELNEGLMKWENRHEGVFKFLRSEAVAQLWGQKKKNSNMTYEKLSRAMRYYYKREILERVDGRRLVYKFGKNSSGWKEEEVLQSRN
# Outline: as §1
# [18] = target: ETV1 (Homo sapiens, UniProt P50549 1-477); details: protein: recombinant; tags: N-terminal GST; dsDNA, one strand shown
# Outline: as §1
# ETV1, sequence (P50549 whole entry): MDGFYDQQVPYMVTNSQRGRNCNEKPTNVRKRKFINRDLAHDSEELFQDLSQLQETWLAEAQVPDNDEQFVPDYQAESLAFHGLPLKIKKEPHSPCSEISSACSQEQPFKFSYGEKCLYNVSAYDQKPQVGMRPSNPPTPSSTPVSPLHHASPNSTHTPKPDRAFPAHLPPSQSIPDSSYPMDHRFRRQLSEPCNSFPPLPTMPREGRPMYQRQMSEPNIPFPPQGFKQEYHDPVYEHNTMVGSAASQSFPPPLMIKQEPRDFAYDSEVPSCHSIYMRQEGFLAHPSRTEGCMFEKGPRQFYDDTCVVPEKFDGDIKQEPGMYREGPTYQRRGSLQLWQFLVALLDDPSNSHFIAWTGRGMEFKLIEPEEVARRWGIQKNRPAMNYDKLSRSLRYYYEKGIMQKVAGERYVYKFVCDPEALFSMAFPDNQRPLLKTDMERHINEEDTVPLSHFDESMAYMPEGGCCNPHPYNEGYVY
# SPIB, sequence (Q01892 whole entry): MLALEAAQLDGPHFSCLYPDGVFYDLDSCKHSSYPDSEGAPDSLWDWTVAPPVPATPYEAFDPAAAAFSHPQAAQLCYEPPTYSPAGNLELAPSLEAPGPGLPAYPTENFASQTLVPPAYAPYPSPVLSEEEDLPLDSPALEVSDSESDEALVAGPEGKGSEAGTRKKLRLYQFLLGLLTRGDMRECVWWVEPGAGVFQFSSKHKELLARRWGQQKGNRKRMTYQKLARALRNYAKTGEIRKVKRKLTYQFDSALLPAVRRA
# ELF4, sequence (Q99607 whole entry): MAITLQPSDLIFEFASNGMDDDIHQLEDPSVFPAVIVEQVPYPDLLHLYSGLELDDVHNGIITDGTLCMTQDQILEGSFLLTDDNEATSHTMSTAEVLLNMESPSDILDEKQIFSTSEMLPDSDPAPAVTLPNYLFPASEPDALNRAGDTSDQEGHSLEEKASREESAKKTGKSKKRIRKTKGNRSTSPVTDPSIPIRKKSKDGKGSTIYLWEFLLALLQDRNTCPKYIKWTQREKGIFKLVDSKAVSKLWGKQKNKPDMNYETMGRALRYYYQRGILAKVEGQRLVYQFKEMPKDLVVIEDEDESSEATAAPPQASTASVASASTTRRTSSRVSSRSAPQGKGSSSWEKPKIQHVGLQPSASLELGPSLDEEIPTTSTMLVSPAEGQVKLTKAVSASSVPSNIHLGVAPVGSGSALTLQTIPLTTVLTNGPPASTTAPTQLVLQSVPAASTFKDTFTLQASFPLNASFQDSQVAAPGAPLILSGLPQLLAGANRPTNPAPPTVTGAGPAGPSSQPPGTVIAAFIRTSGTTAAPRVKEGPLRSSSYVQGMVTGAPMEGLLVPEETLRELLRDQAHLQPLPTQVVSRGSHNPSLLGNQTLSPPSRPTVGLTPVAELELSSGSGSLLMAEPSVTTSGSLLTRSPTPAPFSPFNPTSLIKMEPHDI
# ELF1, sequence (P32519 whole entry): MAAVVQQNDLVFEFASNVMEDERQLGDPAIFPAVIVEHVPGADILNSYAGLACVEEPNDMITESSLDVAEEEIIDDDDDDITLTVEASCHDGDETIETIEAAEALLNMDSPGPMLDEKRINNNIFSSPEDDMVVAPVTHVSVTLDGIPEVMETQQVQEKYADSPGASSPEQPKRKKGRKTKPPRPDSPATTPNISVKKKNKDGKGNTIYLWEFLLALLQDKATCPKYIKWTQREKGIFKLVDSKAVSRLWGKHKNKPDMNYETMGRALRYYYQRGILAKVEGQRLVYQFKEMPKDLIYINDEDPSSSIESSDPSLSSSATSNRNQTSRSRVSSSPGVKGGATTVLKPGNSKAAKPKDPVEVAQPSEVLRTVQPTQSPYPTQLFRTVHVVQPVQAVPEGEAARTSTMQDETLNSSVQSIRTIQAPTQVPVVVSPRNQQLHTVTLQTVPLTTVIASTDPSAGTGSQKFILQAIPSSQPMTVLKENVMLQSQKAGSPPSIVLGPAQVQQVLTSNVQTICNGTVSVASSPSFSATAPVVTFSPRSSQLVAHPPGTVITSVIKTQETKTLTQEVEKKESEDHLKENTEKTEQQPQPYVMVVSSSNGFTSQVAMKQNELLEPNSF
# ETV5, sequence (P41161 whole entry): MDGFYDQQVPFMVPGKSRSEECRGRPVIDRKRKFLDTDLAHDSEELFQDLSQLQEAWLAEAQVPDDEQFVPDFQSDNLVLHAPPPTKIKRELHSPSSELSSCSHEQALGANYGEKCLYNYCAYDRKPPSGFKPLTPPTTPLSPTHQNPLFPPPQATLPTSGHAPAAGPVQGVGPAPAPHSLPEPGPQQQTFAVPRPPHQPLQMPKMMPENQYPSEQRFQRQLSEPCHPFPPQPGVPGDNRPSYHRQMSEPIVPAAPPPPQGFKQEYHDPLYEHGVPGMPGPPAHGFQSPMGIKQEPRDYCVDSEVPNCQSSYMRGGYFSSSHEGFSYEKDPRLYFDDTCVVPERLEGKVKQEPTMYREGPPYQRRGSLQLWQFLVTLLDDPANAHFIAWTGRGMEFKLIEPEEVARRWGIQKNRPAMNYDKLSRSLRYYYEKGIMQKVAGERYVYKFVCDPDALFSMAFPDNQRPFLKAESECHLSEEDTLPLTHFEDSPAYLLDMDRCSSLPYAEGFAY
# HSF1, sequence (Q00613 whole entry): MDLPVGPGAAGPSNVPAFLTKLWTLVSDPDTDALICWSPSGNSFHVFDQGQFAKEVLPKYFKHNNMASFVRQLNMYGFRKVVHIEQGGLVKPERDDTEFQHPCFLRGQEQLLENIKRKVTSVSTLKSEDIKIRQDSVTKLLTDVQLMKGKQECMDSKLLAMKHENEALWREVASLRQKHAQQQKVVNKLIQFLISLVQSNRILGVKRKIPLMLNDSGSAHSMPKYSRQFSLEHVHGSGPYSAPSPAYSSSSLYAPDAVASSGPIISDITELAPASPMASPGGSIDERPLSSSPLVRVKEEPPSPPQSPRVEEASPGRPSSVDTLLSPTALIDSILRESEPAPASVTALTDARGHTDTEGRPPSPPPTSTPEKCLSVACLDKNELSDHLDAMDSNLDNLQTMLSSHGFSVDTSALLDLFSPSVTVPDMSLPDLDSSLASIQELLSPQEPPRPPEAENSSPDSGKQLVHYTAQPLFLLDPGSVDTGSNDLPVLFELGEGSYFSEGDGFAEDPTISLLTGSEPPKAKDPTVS
sequence,measurement,setting,value
CCGGCA,binding signal,[1],"1.38 fold enrichment (6-mer frequency, TF over GST control)"
same,binding signal,[2],"1.37 fold enrichment (6-mer frequency, TF over GST control)"
same,binding signal,[3],"1.39 fold enrichment (6-mer frequency, TF over GST control)"
same,binding signal,[4],"1.53 fold enrichment (6-mer frequency, TF over GST control)"
same,binding signal,[5],"1.29 fold enrichment (6-mer frequency, TF over GST control)"
same,binding signal,[6],"1.4 fold enrichment (6-mer frequency, TF over GST control)"
same,binding signal,[7],"1.44 fold enrichment (6-mer frequency, TF over GST control)"
same,binding signal,[8],"1.53 fold enrichment (6-mer frequency, TF over GST control)"
same,binding signal,[9],"1.5 fold enrichment (6-mer frequency, TF over GST control)"
same,binding signal,[10],"1.53 fold enrichment (6-mer frequency, TF over GST control)"
same,binding signal,[11],"1.47 fold enrichment (6-mer frequency, TF over GST control)"
same,binding signal,[12],"1.01 fold enrichment (6-mer frequency, TF over GST control)"
same,binding signal,[13],"1.32 fold enrichment (6-mer frequency, TF over GST control)"
same,binding signal,[14],"1.28 fold enrichment (6-mer frequency, TF over GST control)"
same,binding signal,[15],"1.24 fold enrichment (6-mer frequency, TF over GST control)"
same,binding signal,[16],"1.28 fold enrichment (6-mer frequency, TF over GST control)"
same,binding signal,[17],"1.31 fold enrichment (6-mer frequency, TF over GST control)"
same,binding signal,[18],"1.46 fold enrichment (6-mer frequency, TF over GST control)"
